High-throughput results: PubChem BioAssay, National Center for Advancing Translational Sciences (NCATS)
An excerpt weighted towards active compounds, which were near 2.2% of everything screened.
Mito fusion yeast: mitochondrial division inhibition or fusion activation; S. cerevisiae fusion-defective mutant growth rescue, CellTiterGlo 48 h; Potency, µM (top dose mostly 46.1 µM), for inactives: at the highest dose growth rescue (activation), actives largely listed as activators; 0.23% of 320,000 active; AID 485298; also: % of control where 0% means no effect; nearly all actives have a fitted effect of over 45% in size
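Yeast fusion mutant, YPEG (non-fermentable carbon), compound, 48 h at 37C non-permissive; CellTiterGlo added, 10 min RT, luminescence read. Rescued growth = division inhibition.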
FUS yeast rescue: FUS proteinopathy suppression in yeast | 0.24% of 390,000 active | S. cerevisiae FUS-expressing, growth rescue, OD600, 24 h | Potency, µM (top dose mostly 76.6 µM), most hits filed as activators;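 also: plate controls were DMSO vehicle for no effect and reference control for full effect; nearly all actives have a fitted effect of over 55% in size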
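Cultures pregrown in 2.5% raffinose medium are shifted to minimal medium containing 2% galactose to express toxic FUS. Compounds are tested at several concentrations. After 24hr at 30C, growth is quantified at 600 nm absorbance.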
aSyn rescue: inhibitors of alpha-synuclein toxicity in yeast; Yeast expressing alpha-synuclein, growth rescue, BacTiter-Glo, 24 h; Potency, µM (top dose mostly 46.1 µM), without a hit: top-dose growth rescue (activation), usual class: activators; 0.14% of 370,000 active; also: % of control where 0% means no effect; nearly all actives have a fitted effect of over 65% in size
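Readout is rescue of growth in alpha-synuclein-expressing yeast, so inhibitors of toxicity appear as activators. Growth after 24 hr at 30 deg C in galactose medium is quantified by luminescence.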
TDP43 rescue: rescues yeast growth from TDP-43 toxicity; TDP-43 expressing yeast growth rescue, BacTiter-Glo, 24 h; Potency, µM (titrated, usually from 46.1 µM), without a hit: at the highest dose growth rescue (activation), usual class: activators; 1.8% of 410,000 active; AID 652104; also: % of control where 0% means no effect; nearly all actives have a fitted effect of over 50% in size
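Cell-based yeast growth screen: TDP-43 expression induced in galactose, inoculum OD600=0.02 after raffinose pregrowth to mid-log. Read-out BacTiter-Glo luminescence at 24 hr, 30 deg C; inhibition of toxicity seen as signal increase.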
Abeta yeast res: compounds reversing amyloid beta toxicity in yeast | yeast expressing A-beta42, growth rescue, OD600, 48 h; response scale: 0% DMSO, 100% iron-clioquinol control | Potency, µM (series often up to 46.1 µM), usual class: activators | 0.063% of 410,000 active; also: nearly all actives have a fitted effect of over 55% in size
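Yeast A-beta toxicity model in growth medium with pinned compounds, 48 h at 30 C; growth read as absorbance at 600 nm. Normalized to FeCl3/clioquinol equimolar mix (positive) and DMSO (negative).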
Numbers without * were called inactive; i = inactive; ? = inconclusive; . = no result given; [ ] = dose if it differs, or a comment. Calls follow the shape of the dose curve; as a rule, active = well fitted curve in the direction sought with a large enough effect; inconclusive = small, poorly fitted or top-dose-only effect, or another doubt; inactive = no such curve, though single readings can be large; an effect the other way counts as inactive or inconclusive. Potency is read from the fitted curve at half-maximal effect.

SMILES | Mito fusion yeast | FUS yeast rescue | aSyn rescue | TDP43 rescue | Abeta yeast res
COc1cc(C)c(S(=O)(=O)N2CCN(C)CC2)cc1C | 0% | i | 2% | 12% | i
Cc1ccc(Cl)cc1-n1ncc2c(NCCc3ccccc3)ncnc21 | . | i | . | 22µM* | i
Cc1cccc(OCCCCn2c(C3CC(=O)N(c4ccccc4Cl)C3)nc3ccccc32)c1 (stereo unspecified) | . | i | . | 13% | i
CC(C(=O)O)(C1CCCCC1)C1(O)CCCCC1 (stereo unspecified) | . | i | 0% | ? | i
Cc1ccc(N2C(=O)c3oc4cc(C)c(C)cc4c(=O)c3C2c2cccc(O)c2)nc1 (stereo unspecified) | . | i | . | 9% | i
CC(=O)Nc1ccc(C(=O)N2CCCCC2c2cc(C(=O)Nc3cccc4c3CCCC4)no2)cc1 (stereo unspecified) | . | ? | 16% | ? | i
O=C(Nc1cccc(C(F)(F)F)c1)C1Cc2c(-c3cccc(F)c3)ccnc2O1 (stereo unspecified) | . | ? | ? | 25µM* | i
Nc1ccn(Cc2cccc(F)c2)n1 | -3% | i | 3% | 16% | i
COc1ccc(NC(=O)CN(C)C(=O)c2cn(-c3ccccc3)nc2-c2ccc(F)cc2)cc1 | 25% | ? | -11% | 25µM* | i
COCc1cccc(C2=CC(=O)C[C@H](c3ccc(OC)cc3)C2)c1 | 9% | i | 5% | 14µM* | i
CC(=O)c1cccc(-c2ccnc3c2CC(C(=O)Nc2ccc(F)c(Cl)c2)O3)c1 (stereo unspecified) | . | ? | ? | ? | i
Cc1cc(NC(=O)c2ccc(F)cc2)n(-c2ccccn2)n1 | 6% | i | 2% | 16µM* | i
Cc1onc(-c2ccccc2Cl)c1C(=O)Nc1ccc(-n2nncc2-c2ccco2)cc1 | -2% | 8.9µM* | 10% | -14% | i
Cc1ccc2nc(NC(=O)C3=NN(c4ccccc4)C(=O)CC3)sc2c1 | 30% | ? | -1% | 16µM* | i
Cc1nc2ccc(S(=O)(=O)Nc3cc(-c4nc5cccnc5s4)ccc3C)cc2s1 | ? | ? | -15% | -14% | i
O=C(O)c1cccc(S(=O)(=O)NCCc2ccccc2)c1 | 2% | i | 3% | 7% | i
CCc1nnc(NC(=O)c2cc(=O)c3cc(C)ccc3o2)s1 | . | i | . | 5% | i
CCOC(=O)c1sc(NC(=O)c2ccncc2)c(C#N)c1C | 11µM* | . | -20% | -64% | i
Cc1ccc(-c2n[nH]c3c2C(c2cccs2)N(c2ccc(Cl)cc2)C3=O)cc1 (stereo unspecified) | . | ? | . | 14% | i
CC[C@]12c3[nH]c4cc(CCC(=O)N(C)C)ccc4c3CCN1C(=O)[C@@H](CC(=O)NCc1ccc(OC)c(OC)c1)C[C@@H]2C(=O)N1CCN(C(=O)c2ccco2)CC1 | . | i | 3% | 5% | i
CC(=O)c1ccc2c(c1)CC1(C2)Cc2cc3c(cc2C1)C(=O)CC3 (stereo unspecified) | . | . | -10% | 16µM* | i
CCc1nn(CC(=O)NC(C)CC)c(=O)c2cc3occc3n12 (stereo unspecified) | . | i | . | 7% | i
COc1ccc(OCC(=O)Nc2cccc3cccnc23)cc1 | 17% | i | . | 13µM* | i
OCc1ccccc1-c1ccc2nncn2c1 | . | i | ? | 35µM* | i
COC(=O)c1scc(-c2ccc(C)cc2)c1S(=O)(=O)N1CCN(c2ccc(OC)cc2)CC1 | . | 22µM* | . | 0% | i
SMILES | Mito fusion yeast | FUS yeast rescue | aSyn rescue | TDP43 rescue | Abeta yeast res
Cc1nnc(NC(=O)c2ccc3ccccc3c2)o1 | 3% | i | ? | ? | 16µM*
Cc1cccc(N(C)c2nc3ccc(C)cc3n3cnnc23)c1 | . | i | . | 13µM* | i
CC(=O)c1ccc(NC(=O)c2c(C)nn(-c3ccccc3)c2Cl)cc1 | 2% | i | 8% | 11µM* | i
COc1cc(C)c(S(=O)(=O)N2CCCC2)cc1C | -10% | i | 14µM* | 6% | ?
CC1CCN(C(=O)CSCC(=O)Nc2nc(-c3cccs3)cs2)CC1 | 18% | ? | -16% | 35µM* | i
CN(C)c1ccc(-c2nnc(SCC(=O)NCc3ccco3)n2C)cc1 | . | . | -2% | . | .
CC1=Cc2ccccc2C(C#N)N1C(=O)c1ccccc1 (stereo unspecified) | 13µM* | i | ? | -29%[0.397 µM] | ?
